Measurements: PubChem BioAssay AID449762 (Southern Research Specialized Biocontainment Screening …, 2010)
In all, about 330,000 compounds went through this assay and about 1,900 (0.58%) were called active. Inconclusive results (about 4%) are left out. The list is a sample of the results. Results with a measured potency or affinity are listed apart. A number with no mark means an inactive call. Rule as the data show it: inconclusive = inhibition above about 70% without an active follow-up result; inactive = below that.

Assay: M. tuberculosis growth inhibition, HTS (AID 449762);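 also: bacterial growth assessed after seven days of incubation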
Conditions: M. tuberculosis H37Rv growth inhibition, 7H9 media; at 25 µM; active compounds read high
In the case of `O=C(CN1C(=O)S/C(=C\c2ccc(F)cc2)C1=O)Nc1cccc(S(=O)(=O)NCc2ccco2)c1`, the inhibition is reported as -0.96%. Work on `C=CCNC(=O)C1CCN(c2cnccn2)CC1` yielded an inhibition of 1%. Compound `Cc1ccnc(NC(=O)C2CCN(S(=O)(=O)c3cccc(C(F)(F)F)c3)CC2)c1` has an inhibition of -6.67%. With `Cn1c(O)c(C=Nc2ccc(Br)cc2)sc1=O` the inhibition was 2%. Work on `N=c1oc2ccccc2cc1C(=O)Nc1ccccc1` yielded an inhibition of -6.06%. `N=c1oc2cc(O)ccc2cc1C(=O)Nc1ccccn1` showed an inhibition of 9.75%. Compound `O=C(NCc1nnc(SCC(=O)N2CCCC2)o1)c1ccc(F)cc1` has an inhibition of -1.8%. With `Cc1cc(C)c(C(=O)N(C)CC2CCCN(CCc3ccccc3F)C2)o1` (stereo unspecified) the inhibition was 7.36%. In the case of `CCOC(=O)C1(CCCc2ccccc2)CCN(C(=O)c2ccoc2)CC1`, the inhibition is reported as 3.78%. `O=C(Nc1cn(-c2ccccc2)nc1-c1ccc(Cl)cc1)c1ccccc1` showed an inhibition of 12.2%. `CC(=O)Nc1cn(-c2ccccc2)nc1-c1ccccc1` gave an inhibition of 8.61%. Compound `Oc1cc(NCCc2cccnc2)cc2cccnc12` has an inhibition of 11.9%. `NS(=O)(=O)c1cccc(NC(=O)c2ccc3nc[nH]c3c2)c1` showed an inhibition of 1.29%. `CC12CCC(=O)N1C(C(=O)Nc1ccc(F)cc1)CS2` (stereo unspecified) showed an inhibition of -9.52%. `CC(C)c1ccc(NC(=O)C2CSC3(C)CCC(=O)N23)cc1` (stereo unspecified) gave an inhibition of 5.83%. With `Cc1ccc(CNC(=O)c2ccc(N3CCC4(CC3)CC(c3ccccc3)=NO4)c(NC(=O)c3ccc(Br)cc3)c2)cc1` the inhibition was -2.65%. In the case of `Cc1[nH]c(=O)[nH]c(=O)c1/C=C/C(=O)O`, the inhibition is reported as -3.99%. Work on `Nc1c(C(=O)OCC(=O)NCc2ccccc2)[nH]c(=O)[nH]c1=O` yielded an inhibition of 1.89%. Compound `COc1ccc(-c2cc(C(F)F)n3ncc(C(=O)N4CCc5ccccc5C4)c3n2)cc1` has an inhibition of 15.6%. For `Cc1cc(C(F)F)n2ncc(C(=O)N3CCc4ccccc4C3)c2n1`, the inhibition was -2.51%. `CCN(CC(=O)Nc1c(F)cccc1F)C(=O)c1ccc2c(c1)OCO2` gave an inhibition of -12.6%. With `COc1ccc(S(=O)(=O)CC(O)CN2CCCC2=O)cc1` (stereo unspecified) the inhibition was -0.37%. `COc1cccc(N2C(=O)CN(Cc3ccc(OC)c(OC)c3)C2=S)c1` gave an inhibition of 2.7%. `C/C(CC1CC2=C(CC1(C)C)C(C)(C)CCC2)=N\NC(N)=S` (stereo unspecified) gave an inhibition of -0.2%. Work on `CC1=C(CC/C(C)=N/NC(N)=S)C(C)(C)CCC1` yielded an inhibition of 12%. `CC(C)n1ncc2c(C(=O)Nc3ccc(S(C)(=O)=O)cc3)cc(C3CC3)nc21` gave an inhibition of 2.05%.
